# From the OligoGym collection
# Molecular target: C13orf33
# Assay: pooled miR-30 sensor sort-seq; sequence = guide strand
# Details: shRNA
# Also: reference of the scale not given here.
row,Sequence,sensor-assay potency score (higher = more potent)
1,TAATCGTCTCCTTCTTTTCTGG,-0.326
2,TTGCTCAATATAGTTTCCCTGT,-0.333
3,TACCTCTTGATGTAGCTGCTGA,0.0733
4,TTAATAAAGAACAACATTGGTT,-0.331
5,TATCTGTCTTCTTATCTTGGGG,-0.395
6,TTGATGTAGCTGCTGAGGCGGT,-0.889
7,TTTATAATCACAGTAGTTGGTC,0.0911

# Molecular target: C14orf105
# Assay: as above
# Details: shRNA
row,Sequence,sensor-assay potency score (higher = more potent)
1,TTCCATACCAGTTTTCTTGTAA,0.252
2,TTGCTTATTAATTCTTGCCTCT,-0.134
3,TTCTTTTCTAGTACCTGCTTTG,-0.834
4,TTTCTAGTACCTGCTTTGCTTT,-0.906
5,TTGAATGCAAAGTCCACACGGC,0.351
6,TTTGCTTATTAATTCTTGCCTC,0.114
7,TTTTCTTTAACTCCATTTGGGC,-0.637
8,TTTCTTTTCTAGTACCTGCTTT,-0.0807
9,TTAATAATACTTGTTTCTCTGT,-0.864
10,TTGCTTTGTGCATTGTCCTGGC,0.239
11,TTTGCTTTGTGCATTGTCCTGG,0.729
12,TTCCTGAAGTAATTACTCGTGG,-0.0565
